Active and inactive are the calls of the source. How the source made its calls: active means hit-call score of the fitted dose curve at least 0.9, where 1 is the maximum; inactive means score below 0.9.

This assay in a line: ATG_BRE_CIS: Attagene CIS-FACTORIAL HepG2 Assay for human Bone Morphogenetic Protein (BMP) Response Element (BRE) (AID 2282933). As to conditions: HepG2 BMP response element reporter, Attagene transcription factor profiling; actives raise or lower the signal. In outline: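 Multiplexed cis-reporter assay, HepG2, 24 h exposure. mRNA from reporter units quantified via RT-PCR/CE; DMSO baseline; bidirectional curve fit.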
As to `CCOS(=O)(=O)OCC`, the result was inactive.
As to `ClC(Cl)(Cl)c1ccccc1`, the compound was classed as inactive.
On to `CC(C)(C)N(NC(=O)c1ccc(Cl)cc1)C(=O)c1ccccc1`, for which the result was inactive.
Consider `CCN(CC)c1ccccc1`, for which the result was inactive.
For the compound `CCCCN(CCCC)SN(C)C(=O)Oc1cccc2c1OC(C)(C)C2`, the compound was classed as inactive.
As to `CCOP(=S)(OCC)SCSCC`, the compound was classed as inactive.
With `CCCCCCCc1ccc(O)cc1`, the compound was called inactive.
Take `O=C(O)C=CC(F)(C(F)(F)F)C(F)(F)F`: the call was inactive.
Take `CC(Cc1ccc(OCC(=O)O)cc1)NCC(O)c1csc(C(F)(F)F)n1` (stereo unspecified): the outcome was inactive.
Regarding `CCC(C)(C)c1ccc(O)cc1`, the outcome was inactive.
In the case of `O=S(=O)(F)C(F)(F)C(F)(F)C(F)(F)C(F)(F)C(F)(F)C(F)(F)C(F)(F)C(F)(F)F`, the call was inactive.
As to `N#Cc1c(-c2ccc(Cl)cc2)[nH]c(C(F)(F)F)c1Br`, the AC50 is 8.08 µM (active).
Turning to `O=P(Oc1ccccc1)(Oc1ccccc1)Oc1ccccc1`, the AC50 was 54 µM (active).
For the compound `O=[N+]([O-])c1ccc(Cl)c(Cl)c1`, the compound was classed as inactive.
For the compound `C/C(=N\NC(=O)Nc1cc(F)cc(F)c1)c1ncccc1C(=O)O`, the compound was classed as inactive.
Take `Nc1ccc(Cl)cc1`: the call was inactive.
The same measure, in the same setting: the entry for `CC(O)C#N` (stereo unspecified) is “inactive”; for `C=C(C)C(=O)OCC1CO1` (stereo unspecified) it is “inactive”.
Regarding `CCCCN(CC)C(=O)SCCC`, the result was inactive.
As to `CCCCN(CCCC)N=O`, the compound was classed as inactive.
Regarding `ClC(Cl)c1ccccc1`, the compound was called inactive.
On the same count and under the same terms, the entry for `c1ccc2c(c1)sc1ccccc12` is “inactive”; for `Cc1ccc([N+](=O)[O-])cc1C` it is “inactive”.
On to `CCC1(c2ccccc2)C(=O)N=C(O)NC1=O` (stereo unspecified), for which the compound was called inactive.
`OCC(F)(F)OC(F)(F)C(F)(F)OC(F)(F)CO`: the result was inactive.
In the case of `CCOP(=S)(Oc1ccc([N+](=O)[O-])cc1)c1ccccc1` (stereo unspecified), the AC50 is 62.6 µM (active).

What is called AC50 is the concentration giving half of the maximal activity seen.
